From PubChem BioAssay
Active and inactive are the calls of the source.

Experiments:
[1] = tested on: XIP peptide (Xip251-270) binding; assay: small-molecule binders of XIP peptide, primary screen, biochemical, small-molecule microarray, fluorescence 635/667 nm, 0.1 µg/mL protein (AID 1182); settings: fluorescent protein binding, 635 nm, higher = more signal, called active from +8 up or from −8 down
[2] = tested on: XIP peptide (Xip251-270); assay: small-molecule binders of XIP peptide, primary screen, biochemical, small-molecule microarray, fluorescence 635/667 nm, 0.5 µg/mL protein (AID 1183); settings: small-molecule microarray binding, fluorescence 635 nm; higher = more signal
[3] = Plasmodium falciparum growth inhibition, primary screen, strain 3D7, DAPI fluorescence, 100 nL (AID 1184);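 also: parasites grown inside human red blood cells in medium with human serum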; settings: P. falciparum 3D7 growth, 3 d, higher = more signal
[4] = biological target: Homeobox protein Hox-A13 (Mus musculus) (UniProt Q62424); assay: inhibitors of HoxA13-DNA binding, primary screen, biochemical, fluorescence polarization, labeled oligonucleotide (AID 1185); settings: 15 min, higher = more signal, called active from +8 up or from −8 down
Chain of Homeobox protein Hox-A13 (Mus musculus) (Q62424 whole entry, looked up): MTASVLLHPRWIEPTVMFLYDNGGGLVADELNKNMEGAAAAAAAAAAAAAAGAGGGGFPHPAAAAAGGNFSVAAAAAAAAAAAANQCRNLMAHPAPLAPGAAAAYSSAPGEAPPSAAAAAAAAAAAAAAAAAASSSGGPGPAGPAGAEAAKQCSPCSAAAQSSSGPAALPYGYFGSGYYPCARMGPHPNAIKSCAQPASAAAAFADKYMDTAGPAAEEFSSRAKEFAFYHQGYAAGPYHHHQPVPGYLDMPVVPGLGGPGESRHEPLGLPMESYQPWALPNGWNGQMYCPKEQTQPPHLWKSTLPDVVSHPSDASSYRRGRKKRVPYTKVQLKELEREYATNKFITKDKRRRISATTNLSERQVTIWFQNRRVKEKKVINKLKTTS

Structure (SMILES) | composite z-score [1] | composite z-score [2] | z-score [3] | z-score [4]
CO[C@H]1COC(=O)[C@H](C)NC(=O)[C@@H](C)COC(=O)CC=C[C@@H]1C | 0.166 (inactive) | 0.518 | 0.336 | -0.467 (inactive)
COC(=O)[C@@H]1CC[C@H](C)[C@@H](c2ccc(C)cc2)N1C(=O)c1ccc(C=NOC[C@@H](O)COCc2ccco2)cc1 | -0.484 (inactive) | -1.03 | -2.31 | -6.19 (inactive)
CC[C@@H](c1ccccc1)n1c(=O)n2n(c1=O)[C@H]1[C@H](O)[C@@H]3O[C@@H]3C(=NOCC(C)C)[C@H]1CC2 | -0.242 (inactive) | 0.68 | -0.265 | -2.28 (inactive)
CCCCc1nc2c(c3c1C[C@H](C)OC3)CN(CCC(C)C)CC2 | 0.172 (inactive) | 0.715 | -0.522 | -5.63 (inactive)
C[C@@H]1C=CCC(=O)OC[C@H](C)C(=O)N[C@@H](C)C(=O)OC1 | 0.0195 (inactive) | -0.059 | -0.207 | 0.442 (inactive)
Cc1cc2c(nc1C)CCCN2CC(C)ON=C1[C@H]2CCn3c(=O)n(-c4ccccc4)c(=O)n3[C@H]2[C@H](O)[C@@H]2O[C@H]12 (some centres undefined) | 0.117 (inactive) | 0.32 | 0.0318 | -8.15 (active)
CO[C@@H]1COC(=O)[C@@H]2CCCN2C(=O)[C@@H](C)COC(=O)[C@H](COCc2ccccc2)NC(=O)CC=C[C@H]1C | -0.33 (inactive) | 0.0728 | -0.67 | -0.767 (inactive)
O=C1C[C@@H](O)[C@@H](O)[C@@H]2[C@@H]3C(=O)N(Cc4ccc5c(c4)OCO5)C(=O)[C@@H]3CC[C@@H]12 | 0.0648 (inactive) | 0.353 | -0.522 | -0.682 (inactive)
C[C@@H](c1ccccc1)N1C(=O)[C@H]2[C@H]3[C@H](O)[C@H](O)CC(=NNC(=O)OCc4ccccc4)[C@H]3CC[C@H]2C1=O | -0.724 (inactive) | -0.131 | -0.547 | -5.68 (inactive)
COC(=O)[C@H](C)NC(=O)CCC1CC(OC(=O)NCc2cccc3ccccc23)CC2(CCCC(COC(=O)NCC3CCCCC3)O2)O1 (some centres undefined) | 0.0034 (inactive) | 0.689 | -1.96 | -2.34 (inactive)
O=C1[C@H]2[C@H]3[C@H](O)[C@H](O)CC(=NO[C@@H]4O[C@H](CO)[C@@H](O)[C@H](O)[C@H]4O)[C@H]3CC[C@H]2C(=O)N1Cc1ccc2c(c1)OCO2 | -0.0799 (inactive) | 0.0812 | 0.185 | -0.567 (inactive)
CCc1cc2c(nc1CC)CCN(CCC(C)=NOC[C@@H](O)[C@H]1O[C@@H]3OC(C)(C)O[C@@H]3[C@H]1O)C2 | 0.221 (inactive) | 0.267 | 0.204 | -5.4 (inactive)
CC(C)=CCCC(C)=CCON=C1[C@H]2CCn3c(=O)n(Cc4cc5c(cc4Cl)OCO5)c(=O)n3[C@H]2[C@H](O)[C@@H]2O[C@H]12 | -0.0418 (inactive) | 0.208 | -1.17 | -1.16 (inactive)
O=C1C[C@@H](O)[C@@H](O)[C@@H]2[C@@H]3C(=O)N(C4CCCCC4)C(=O)[C@@H]3CC[C@H]12 | -0.149 (inactive) | 0.349 | 0.266 | 0.34 (inactive)
COc1ccc(O[C@H]2C=C[C@@H](c3ccccc3)O[C@@H]2COC(=O)CCC(C)=NOC[C@@H](C)[C@H](OCc2ccccc2)C(C)C)cc1 | 0.294 (inactive) | -0.794 | -0.925 | -0.43 (inactive)
COC(=O)[C@H](C)NC(=O)CCC1CC(OC(=O)NCc2ccc3c(c2)OCO3)CC2(CCCC(COC(=O)NCCOc3ccccc3)O2)O1 (some centres undefined) | -0.045 (inactive) | 0.588 | -1.79 | -2.45 (inactive)
